Assay outcomes (PubChem)
aSyn 5UTR act: Activators via SNCA 5'UTR binding, MLPCN | alpha-synuclein 5'UTR reporter, activators screen | activity score, % (tested at 7.5 µM), hits read low | 300,000 tested, 7.1% active | AID 1814; in the data active means activity score below about -60%
Each line names hits and unclear results; the compound was inactive in the other large screens. Only a sample is shown.

O=C(Nc1ccc([N+](=O)[O-])cc1)c1ccccc1	aSyn 5UTR act -121.6
CN(C)c1ccc(NC(=O)c2ccc3nsnc3c2)cc1	aSyn 5UTR act -166
CCNC(=O)c1cc2c(=O)n3cccc(C)c3nc2n(CCc2ccccc2)c1=N	aSyn 5UTR act -105
O=C(N/N=C/c1ccc(Cl)cc1Cl)c1cccc(F)c1	aSyn 5UTR act -212
CC(C)c1ccc(/C=C2\SC(=O)N(CC(=O)NC3CCS(=O)(=O)C3)C2=O)cc1 (stereo unspecified)	aSyn 5UTR act -90
CCc1ccc(C(=O)Cc2cc3cccc(OC)c3oc2=O)cc1	aSyn 5UTR act -104.7
O=C(NCc1ccccc1)c1cc(-c2cccs2)on1	aSyn 5UTR act -95
N#CCCN1CCCc2cc(N=Nc3ccc(C(F)(F)F)cc3)ccc21	aSyn 5UTR act -191
CC1CCCC(C)N1C(=O)C1CC(c2ccc(F)cc2)=NO1 (stereo unspecified)	aSyn 5UTR act -84
Cn1c(=O)n(C)c2cc(S(=O)(=O)Nc3cc(Cl)ccc3O)ccc21	aSyn 5UTR act -72
Cc1cc(C(=O)COc2ncnc3sccc23)c(C)n1C1CC1	aSyn 5UTR act -78.6
Cc1csc2ncnc(N3CCN(C(=S)Nc4ccc(C(F)(F)F)cc4)CC3)c12	none
O=C(CSCc1c(F)cccc1F)Nc1ccccc1	aSyn 5UTR act -116
COc1ccc(CNC(=O)c2noc3c2CCCC3)cc1	aSyn 5UTR act -102.7
CC(=O)c1ccc(NC(=S)NC(=O)/C=C/c2ccco2)cc1	aSyn 5UTR act -101
COc1ccccc1C1CCN(c2ccc([N+](=O)[O-])c(OC)c2)CC1	aSyn 5UTR act -75
Cc1cccc(COc2ccc(/C=N/NC(=O)c3nnn(-c4nonc4N)c3CN3CCCCC3)cc2)c1	aSyn 5UTR act -101
O=C(N/N=C/c1cc(Br)ccc1O)c1cccc(N2CCCC2=O)c1	none
CCOC(=O)c1c(C)[nH]c(N=Nc2ccccc2)c1C	aSyn 5UTR act -143
CC(C)CC(=O)Nc1ccc(-c2nnn(CC(=O)NCc3ccco3)n2)cc1	aSyn 5UTR act -102
Cc1nnc(NC(=O)c2ccc3c(c2)OCO3)s1	aSyn 5UTR act -150.2
Cc1ccc(Oc2nnc(-c3ccc(C)cc3)c3ccccc23)cc1	aSyn 5UTR act -93
CC(NC(=O)CCc1nnc(-c2ccc(-c3ccccc3)cc2)o1)c1nccs1 (stereo unspecified)	none
Cc1ccccc1CSCC(=O)Nc1ccccc1F	aSyn 5UTR act -79
CCCCc1c(C)[nH]c2nc3ccccc3n2c1=O	aSyn 5UTR act -97
CC(=O)c1ccc2oc3ccccc3c(=O)c2c1	aSyn 5UTR act -81
O=C(CN1C(=O)S/C(=C\C=C\c2ccccc2)C1=O)NC1CCS(=O)(=O)C1 (stereo unspecified)	aSyn 5UTR act -169
Oc1c(Br)cc(C=Nc2ccc3nc(-c4ccccc4)[nH]c3c2)c(O)c1Br	aSyn 5UTR act -124.2
CCCSc1nsc(NC(=O)CC)n1	aSyn 5UTR act -135
CC(C)Nc1ncnc2c1cnn2-c1ccc(Cl)cc1	none
N#C/C(=N\Nc1ccc([N+](=O)[O-])cc1)C(=N)N1CCOCC1	aSyn 5UTR act -109
N#C/C(=N/Nc1ccc([N+](=O)[O-])cc1)C(=N)N1CCCCC1	aSyn 5UTR act -86
Cc1ccc(OCCn2nnc3ccccc32)cc1C	aSyn 5UTR act -199.9
COc1ccc(/C=c2/sc3n(c2=O)C(c2ccccc2OC)C2=C(N=3)c3ccccc3CC2)cc1O (stereo unspecified)	none
Cc1ccccc1OCc1occc1C(=O)Nc1cccc(-n2cnnn2)c1	aSyn 5UTR act -91
COc1ccc(-c2cc(=O)c3cc(O)ccc3o2)cc1	aSyn 5UTR act -121
Clc1ccc2oc(-c3cccnc3)nc2c1	aSyn 5UTR act -119
CCc1ccccc1OCC(=O)Nc1nc(-c2cccnc2)cs1	none
Cc1ccc2cc(C3C(C#N)=C(N)Oc4c3ccc3cccnc43)c(=O)[nH]c2c1 (stereo unspecified)	none
O=C(CN1C(=O)C2C3C=CC(C4CC34)C2C1=O)Nc1cnc2ccccc2c1 (stereo unspecified)	aSyn 5UTR act -83
CCCCCN1C(=O)/C(=C/c2c(N3CCc4ccccc4C3)nc3ccccn3c2=O)SC1=S	aSyn 5UTR act -93.8
O=C(N/N=C/c1ccc(F)cc1)c1ccccc1	aSyn 5UTR act -152
CC(C)(C)c1ccc(/C=C/C(=O)N2CCOCC2)cc1	aSyn 5UTR act -147
COc1ccc(-c2c(C)c3ccc(O)cc3oc2=O)cc1	aSyn 5UTR act -97.1
C=CCNC(=O)c1ccc2nc(Cc3ccc(OC)cc3)oc2c1	aSyn 5UTR act -139
COc1ccc(CCn2c(=N)c(C(=O)NCCN3CCOCC3)cc3c(=O)n4cccc(C)c4nc32)cc1OC	aSyn 5UTR act -93
CCN(C(=O)COC(=O)c1cc(-c2ccc3cc(OC)ccc3c2)nc2ccccc12)C1CCS(=O)(=O)C1 (stereo unspecified)	none
C=CCn1c(C)cc(C(=O)COC(=O)c2ccc(N)c([N+](=O)[O-])c2)c1C	aSyn 5UTR act -142.3
O=[N+]([O-])c1cccc(-c2ccc(/C=N/Nc3nc(N4CCCCC4)nc(N4CCCCC4)n3)o2)c1	none
COc1ccc(C2C(O)C(c3c[nH]c4ccccc34)=NN2C(=O)CCl)cc1 (stereo unspecified)	none
COc1ccccc1C(=O)Nc1ccc(-c2nnn(CC(=O)N3CCN(C(=O)c4ccco4)CC3)n2)cc1	aSyn 5UTR act -79.0
Cc1ccc(OCC(=O)Nc2ccccc2C(N)=O)cc1	aSyn 5UTR act -98
COc1ccccc1NC(=O)Nc1nnc(C(C)C)s1	aSyn 5UTR act -81
Cc1nnsc1S(=O)c1ccc(Cl)cc1 (stereo unspecified)	aSyn 5UTR act -99
Cc1cc(C(=O)CSc2ccccc2)cc(C)c1O	aSyn 5UTR act -160
Cc1sc(NC(=O)c2ccccc2F)c(CN2CCCCC2)c1C	aSyn 5UTR act -124
